The text below walks through data of PubChem BioAssay (Tox21).

Results filed as inconclusive are left out. Active and inactive are the calls of the source. The call rests on the fitted dose curve; in most records, active means well fitted activation curve with a large enough effect in the repeat runs; inconclusive means weak or mixed curves; inactive means flat fitted curve, though single readings scatter.
On the % scale 0 is the no-effect control and ±100 the full control effect.

The test can be described thus: Caspase-3/7 induction in HepG2 cells by small molecules, qHTS assay (AID 1346978). Further: nearly all actives have a fitted effect of over 15% in size. The following applies: HepG2 caspase-3/7 activation, Caspase-Glo luminescence, 17 h; series mostly up to 92.4 µM; caspase activation: at the top concentration. The source says:
National Center for Advancing Translational Sciences [NCATS] NIH Chemical Genomics Center [NCGC] U.S. Environmental Protection Agency [EPA] National Institutes of Environmental Health Sciences [NIEHS] National Toxicology Program [NTP] Assay overview: Apoptosis is a process of programmed cell death and plays a central role in the development of multicellular organisms. It is a highly regulated process and induces cell death by activating caspases, which are the members of cysteine aspartic acid-specific protease (caspase) family. Caspases involved in apoptosis are classified by their mechanism of action as initiator caspases (caspase-2, -8, -9 and -10) and executioner caspases (caspase-3, -6, and -7). Inhibition of apoptosis results in number of cancers, autoimmune diseases, inflammatory diseases and viral infection. To identify small molecule compounds that induce apoptosis, a homogeneous, luminescent Caspase-Glo 3/7 assay was used. Wild type HepG2 cells were used to screen Tox21 libraries for identifying caspase-3/7 activity inducers.
Assay Protocol Summary: HepG2 cells were dispensed at 2,000 per well in 5uL of culture medium into white solid bottom 1536-well plates (Corning Life Sciences, Corning, NY) using a Multidrop Combi (Thermo Scientific, Waltham, MA) dispenser. The assay plates were incubated at 37 C and 5% CO2 for 5hr, and then 23nL of compounds dissolved in DMSO and positive control were transferred using a Pintool station (Wako, San Diego, CA). The assay plates were incubated at 37C and 5% CO2 for 17hr. For caspase-3/7 activity read, 4uL of Caspase-Glo 3/7 reagent (Promega Corporation, Madison, WI) was added to each well of the assay plates using Flying Reagent Dispenser (FRD, Aurora Discovery, San Diego, CA) and incubated the assay plates at room temperature for 30min. The luminescence signal was quantified using a ViewLux plate reader (Perkin Elmer, Shelton, CT).
In general terms: In qHTS, concentration-response curves come from the screen itself.
`CCCO`: the “caspase activation” value is 0.0447% (inactive).

In the case of `CC(C)CCO`, the “caspase activation” value is 0.0687% (inactive). Turning to `C=CCOc1c(Br)cc(Br)cc1Br`, the “caspase activation” value is 0.0092% (inactive). Consider `C[C@@H]1C[C@H]2[C@@H]3C[C@H](F)C4=CC(=O)C=C[C@]4(C)[C@@]3(F)[C@@H](O)C[C@]2(C)[C@@]1(O)C(=O)CO`, for which the “caspase activation” value is -0.683% [at 42.5 µM] (inactive). To `CCN(CCC#N)c1ccccc1` belongs 0.0536% (inactive). The same measure for `CCS(=O)(=O)CCn1c([N+](=O)[O-])cnc1C`: -0.0719% [at 42.5 µM] (inactive). To `CCCCC(CC)CNC(=O)CC(C)OC(=O)CCC(=O)O` (stereo not given) belongs -0.927% [at 42.5 µM] (inactive); to `CNCc1ccccc1`, -0.666% [at 42.5 µM] (inactive). With `O=P(O)(O)OCC(O)CO` (stereo not given), the “caspase activation” value was 0.678% [at 42.5 µM] (inactive).

Turning to `C1CCN2C[C@@H]3C[C@@H](CN4CCCC[C@@H]34)[C@H]2C1`, the “caspase activation” value is 1.49% [at 42.5 µM] (inactive).

With `Nc1ccc(S(=O)(=O)Nc2ccccn2)cc1`, the “caspase activation” value is 0.27% [at 42.5 µM] (inactive). `COc1cc(C=O)ccc1OC(=O)C(C)C`: the “caspase activation” value was -0.0306% (inactive).

As for `Nc1cc(S(=O)(=O)O)ccc1S(=O)(=O)O`, the “caspase activation” value was 0.806% (inactive). To `CCCCC(CC)C(=O)OC(C)C` (stereo not given) belongs 0.114% (inactive).

Take `CCCCC/C=C/CC(=O)OC`: the “caspase activation” value is -1.11% (inactive). The same measure for `Cc1cccc(NC(=S)N(C)C)c1`: -2.69% (inactive); for `O=C(CN1CCN(Cc2ccc3c(c2)OCO3)CC1)N1c2ccccc2Sc2ccccc21`: 0.823% [at 42.5 µM] (inactive); for `CC(=O)OC(C)c1ccccc1` (stereo not given): -0.956% (inactive).

For the compound `CC(=O)OCCCc1ccccc1`, the “caspase activation” value is 0.661% (inactive). The same measure for `O=C(c1ccc2c(c1)C(=O)OC2=O)c1ccc2c(c1)C(=O)OC2=O`: -0.912% (inactive); for `CCC(C)N` (stereo not given): -1.44% (inactive). For `Cc1ccc(C(=O)C(=O)O)cc1C`, the “caspase activation” value was 0.0398% [at 42.5 µM] (inactive). `CCCCOC(=O)C(=O)OCCCC`: the “caspase activation” value is 0.0588% (inactive).

Consider `Cc1ccccc1OCC1CO1` (stereo not given), for which the “caspase activation” value was -0.495% (inactive). With `CCc1nccnc1C`, the “caspase activation” value is 0.186% (inactive). In the case of `NS(=O)(=O)c1ccc(Cl)c(S(N)(=O)=O)c1`, the “caspase activation” value was -1.59% [at 42.5 µM] (inactive).

Turning to `CC(=O)Nc1ncc([N+](=O)[O-])s1`, the “caspase activation” value was 0.724% [at 42.5 µM] (inactive). In the case of `COc1cc2c(Nc3ccc(Br)cc3F)ncnc2cc1OCC1CCN(C)CC1`, the “caspase activation” value is 0.563% [at 42.5 µM] (inactive). For the compound `NS(=O)(=O)c1cc2c(cc1Cl)NC(C(Cl)Cl)NS2(=O)=O` (stereo not given), the “caspase activation” value is -1.65% [at 42.5 µM] (inactive). Take `CCC(C)(C)C1CCC(=O)CC1`: the “caspase activation” value is -0.0317% (inactive). The same measure for `CC1=NN(c2ccc(S(=O)(=O)O)cc2)C(=O)C1N=Nc1ccccc1` (stereo not given): 2.2% (inactive); for `NS(=O)(=O)c1ccccc1OC(F)(F)F`: -0.16% (inactive). Turning to `CC(C)SCc1ccco1`, the “caspase activation” value is -0.18% [at 42.5 µM] (inactive).

Regarding `Cc1nc2n(c(=O)c1CCN1CCC(C(=O)c3ccc(F)cc3)CC1)CCS2`, the “caspase activation” value was -3.1% [at 42.5 µM] (inactive). To `COCC(=O)Nc1c(I)c(C(=O)NCC(O)CO)c(I)c(C(=O)N(C)CC(O)CO)c1I` (stereo not given) belongs -0.0288% [at 42.5 µM] (inactive). With `FC(F)(F)c1ccc(Cl)cc1Cl`, the “caspase activation” value was -1.03% (inactive). The same measure for `COc1ccc(/C=N/NC(=O)c2ccncc2)cc1OC`: 1.22% [at 42.5 µM] (inactive). The same measure for `Cc1oc(=O)oc1CN1CCN(c2cc3c(cc2F)c(=O)c(C(=O)O)c2n3C(C)S2)CC1` (stereo not given): -2.01% [at 42.5 µM] (inactive); for `CC(=O)c1ccc2c(c1)CCCC2`: 0.121% (inactive). Regarding `O=C1c2ccccc2-c2ccccc21`, the “caspase activation” value is 0.925% (inactive).
